Screening results: PubChem, The Scripps Research Institute Molecular Screening Center
Hits are enriched below; roughly 3.5% of the tested compounds scored in any of these assays.
FBW7 act = activators of human E3 ligase FBW7. Q969H0. AlphaScreen FBW7–phospho-cyclin E peptide binding, activator screen. normalized activity (activation), % at 26.1 µM. actives 0.13% (n = 650,000). AID 1259310; in the data active means normalized activity above about 1.9%;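 further: purified mutant Fbw7 with reduced substrate affinity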
MITF primary = inhibitors of human MITF; O75030; AlphaScreen MITF homodimerization, bead proximity signal; inhibition, % at 2.6 µM; actives 0.91% (n = 650,000); in the data active means inhibition above about 50%;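 further: 0% = vehicle wells with protein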
Target sequence (O75030 whole entry, looked up): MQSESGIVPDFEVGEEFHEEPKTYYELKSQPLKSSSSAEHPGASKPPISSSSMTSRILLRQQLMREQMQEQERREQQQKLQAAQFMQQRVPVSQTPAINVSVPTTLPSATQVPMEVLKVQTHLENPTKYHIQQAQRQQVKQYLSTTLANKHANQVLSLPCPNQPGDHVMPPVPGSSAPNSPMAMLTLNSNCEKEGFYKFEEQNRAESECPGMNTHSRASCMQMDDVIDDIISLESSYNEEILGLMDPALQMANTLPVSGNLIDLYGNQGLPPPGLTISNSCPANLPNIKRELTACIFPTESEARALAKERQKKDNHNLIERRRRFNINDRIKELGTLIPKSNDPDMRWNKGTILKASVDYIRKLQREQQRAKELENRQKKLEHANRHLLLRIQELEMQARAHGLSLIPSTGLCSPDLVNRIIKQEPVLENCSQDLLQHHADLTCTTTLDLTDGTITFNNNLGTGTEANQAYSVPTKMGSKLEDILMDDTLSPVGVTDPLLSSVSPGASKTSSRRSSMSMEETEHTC
TEAD-YAP inh = TEAD-YAP interaction inhibition; actives 1.4% (n = 640,000); HEK-TIYL cells, TEAD-Gal4/YAP UAS-luciferase luminescence; inhibition, % at 9.12 µM; AID 1259422; in the data active means inhibition above about 32%;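 further: 0% = median of test compound wells and 100% = reference inhibitor wells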
GPR151 ag = human GPR151 activation. activation, % at 11.2 µM. actives 1% (n = 650,000). PathHunter beta-arrestin GPR151 cells, luminescence. AID 1508602; in the data active means activation above about 4.9%;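 further: 0% = median of compound wells and 100% = cells with positive control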
Active calls of the source: *.

Results for Oc1ccc(-c2nccnc2NCC(O)COc2ccccc2)cc1 (configuration not stated) ?
FBW7 act: 1; MITF primary: 4; TEAD-YAP inh: 10; GPR151 ag: -1

Results for CCC(=O)Nc1nc2n(n1)C(c1ccccc1)CC(c1ccc(Cl)cc1)N2 (configuration not stated) ?
FBW7 act: 0; MITF primary: 12; TEAD-YAP inh: 3; GPR151 ag: -1

How did CCOC(=O)/C(C#N)=C/C1=C(N2CCOCC2)C(=C\c2ccccc2)/CC1 do in these assays?
FBW7 act: -1; MITF primary: 51*; TEAD-YAP inh: -2; GPR151 ag: 0

Results for CCC(C)NC(=O)Cn1cnc2sc(C)c(C)c2c1=O (configuration not stated) ?
FBW7 act: 0; MITF primary: -2; TEAD-YAP inh: 3; GPR151 ag: -1

How did O=C(OCC(=O)C12CC3CC(CC(C3)C1)C2)C1COc2ccccc2O1 (configuration not stated) do in these assays?
FBW7 act: 0; MITF primary: 5; TEAD-YAP inh: 5; GPR151 ag: 1

Results for COc1ccc(C(=O)Cn2c(-c3nnc(C(C)C)o3)cc3ccccc32)cc1 ?
FBW7 act: 0; MITF primary: 26; TEAD-YAP inh: -11; GPR151 ag: 1

What do the screens show for `COc1cccc(CNC(=O)c2cc3oc4ccccc4c3n2C)c1OC`?
FBW7 act: 0; MITF primary: 15; TEAD-YAP inh: 36*; GPR151 ag: 0

What do the screens show for `CC(C)c1ccc(CN2CCC(N3CCC(C(=O)N4CCCC4)CC3)CC2)cc1`?
FBW7 act: 0; MITF primary: 7; TEAD-YAP inh: 17; GPR151 ag: -1

How did Cc1ccc(CNC(=O)c2ccc(-n3cccc3)cc2)cc1 do in these assays?
FBW7 act: 0; MITF primary: 41; TEAD-YAP inh: -17; GPR151 ag: 1

What do the screens show for `O=C(Nc1nc2ccccc2s1)c1ccccc1O`?
FBW7 act: 0; MITF primary: -1; TEAD-YAP inh: -23; GPR151 ag: 0

What do the screens show for `CCC(=O)Nc1ccc(C2=Nn3c(COc4ccc(OC)cc4)nnc3SC2)cc1`?
FBW7 act: 0; MITF primary: -5; TEAD-YAP inh: 48*; GPR151 ag: -2

Results for Cc1ccc(C2C(C#N)=C(N)N(N3CCOCC3)C3=C2C(=O)CC(C)(C)C3)cc1 (configuration not stated) ?
FBW7 act: 0; MITF primary: 0; TEAD-YAP inh: -4; GPR151 ag: 1

Results for COc1cccc(/C=N\NC(=O)c2c(C)nc3cc(C)ccn23)c1O ?
FBW7 act: -1; MITF primary: 50; TEAD-YAP inh: 78*; GPR151 ag: -1

How did C#CCOc1cccc(/C=c2\sc3n(c2=O)C(c2ccccc2OC(C)C)C(C(=O)OCC)=C(C)N=3)c1 (configuration not stated) do in these assays?
FBW7 act: 0; MITF primary: -1; TEAD-YAP inh: -11; GPR151 ag: 1

How did COc1cc(Nc2nc(C)cc(Nc3ccc(N4CCOCC4)cc3)n2)cc(OC)c1OC do in these assays?
FBW7 act: 0; MITF primary: 7; TEAD-YAP inh: 70*; GPR151 ag: 0

What do the screens show for `COC(=O)/C=C/c1ccc(OCC(C)C)c(OC)c1`?
FBW7 act: 0; MITF primary: -2; TEAD-YAP inh: -24; GPR151 ag: -1

Results for CC(=O)Oc1ccc2c(c1)O/C(=C\c1sccc1C)C2=O ?
FBW7 act: 0; MITF primary: 4; TEAD-YAP inh: 88*; GPR151 ag: -5

How did Cc1ccc(SCCC(=O)NNC2CC(=O)N(c3ccc4ccccc4c3)C2=O)cc1 (configuration not stated) do in these assays?
FBW7 act: 0; MITF primary: 7; TEAD-YAP inh: 1; GPR151 ag: 0

Results for COc1ccc(N2C(C(C)=O)=NN(c3ccccc3)C2c2ccccc2OCc2c(Cl)cccc2Cl)cc1 (configuration not stated) ?
FBW7 act: 1; MITF primary: 3; TEAD-YAP inh: 45*; GPR151 ag: 1

Results for COc1ccc(C(=O)Oc2cc3c4c(c2)C(C)=CC(C)(C)N4C(=O)C3=O)cc1OC ?
FBW7 act: 0; MITF primary: 10; TEAD-YAP inh: 9; GPR151 ag: 0

What do the screens show for `O=C1C(C=Nc2ccc3c(c2)CCC3)=C(O)c2ccccc21`?
FBW7 act: 0; MITF primary: 2; TEAD-YAP inh: 49*; GPR151 ag: 0

How did CC(=O)c1cccc(NC(=O)Nc2cccnc2)c1 do in these assays?
FBW7 act: 0; MITF primary: 6; TEAD-YAP inh: 33*; GPR151 ag: 0

Results for Nc1ccc2oc(-c3ccc(O)c(Br)c3)nc2c1 ?
FBW7 act: 0; MITF primary: 1; TEAD-YAP inh: 59*; GPR151 ag: -10

Results for COc1ccc2c(c1)C(=NN=C(N)N)c1cc(OC)ccc1-2 ?
FBW7 act: 0; MITF primary: -11; TEAD-YAP inh: 59*; GPR151 ag: 0

Results for COc1ccc(CC(=O)NCc2ccc(Cl)cc2)cc1 ?
FBW7 act: 0; MITF primary: 7; TEAD-YAP inh: 40*; GPR151 ag: 0

How did Cc1c(Cl)cccc1NC(=O)C(C)N1C(=O)c2ccccc2C1=O (configuration not stated) do in these assays?
FBW7 act: 0; MITF primary: 8; TEAD-YAP inh: 12; GPR151 ag: 1

How did Clc1ccc(COc2ccccc2C2N(c3ccccc3)N=C(c3ccccc3)N2c2ccccc2)cc1 (configuration not stated) do in these assays?
FBW7 act: 0; MITF primary: 20; TEAD-YAP inh: 85*; GPR151 ag: 0

What do the screens show for `c1ccc(Nc2nc(NCCN3CCOCC3)c3ncn(C4CCCCC4)c3n2)cc1`?
FBW7 act: 0; MITF primary: 6; TEAD-YAP inh: 16; GPR151 ag: 0

What do the screens show for `C#CCOc1ccc(/C=C2\C(=O)NC(=O)N(c3ccc(O)cc3)C2=O)cc1OC`?
FBW7 act: 0; MITF primary: -6; TEAD-YAP inh: -3; GPR151 ag: 1

What do the screens show for `COc1cccc2c1C(=O)c1c(O)c3c(c(O)c1C2=O)C[C@@](O)(C(=O)CO)C[C@@H]3O[C@H]1C[C@H](N)[C@@H](O)[C@H](C)O1`?
FBW7 act: 0; MITF primary: 30; TEAD-YAP inh: 62*; GPR151 ag: 0

How did C=CCSc1ncccc1C(=O)NC1CCCC1 do in these assays?
FBW7 act: 0; MITF primary: 0; TEAD-YAP inh: -3; GPR151 ag: 1

How did c1ccc(CN2CCC(N3CCN(Cc4ccccn4)CC3)CC2)cc1 do in these assays?
FBW7 act: 1; MITF primary: 40; TEAD-YAP inh: 4; GPR151 ag: -2

What do the screens show for `COc1ccc2c(c1)C(C)CC(C)(C)N2C(=O)NC1CCCCC1` (configuration not stated)?
FBW7 act: 1; MITF primary: 17; TEAD-YAP inh: -22; GPR151 ag: -1

Results for Cc1ccc(Nc2nc(NCc3ccco3)c3ccccc3n2)cc1 ?
FBW7 act: 0; MITF primary: 5; TEAD-YAP inh: 46*; GPR151 ag: 1

Results for COc1cc(N=Cc2c(O)n(-c3ccccc3F)c(=O)[nH]c2=O)cc(OC)c1 ?
FBW7 act: 0; MITF primary: 12; TEAD-YAP inh: -23; GPR151 ag: 1

What do the screens show for `CCC(CO)Nc1ccc2ncc(-c3ccc(OC)cc3)n2n1` (configuration not stated)?
FBW7 act: 1; MITF primary: 16; TEAD-YAP inh: 16; GPR151 ag: 0
